# Most compounds without a hit are left out; they make up all but 2.9% or so of the library.
# B2AR ag: beta2AR agonists driving receptor internalization, primary screen, cell-based, FAP fluorogen, flow cytometry; Am2.2-beta2AR cells; response, % (concentration not given with the values); 0.43% of 340,000 active; AID 504454, 2011; Beta-2 adrenergic receptor (Homo sapiens), P07550;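 active means response above a set limit, near 3 SD of response in nonfluorescent compounds, cut at about 42% in these data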
# Target sequence (P07550 whole entry, looked up): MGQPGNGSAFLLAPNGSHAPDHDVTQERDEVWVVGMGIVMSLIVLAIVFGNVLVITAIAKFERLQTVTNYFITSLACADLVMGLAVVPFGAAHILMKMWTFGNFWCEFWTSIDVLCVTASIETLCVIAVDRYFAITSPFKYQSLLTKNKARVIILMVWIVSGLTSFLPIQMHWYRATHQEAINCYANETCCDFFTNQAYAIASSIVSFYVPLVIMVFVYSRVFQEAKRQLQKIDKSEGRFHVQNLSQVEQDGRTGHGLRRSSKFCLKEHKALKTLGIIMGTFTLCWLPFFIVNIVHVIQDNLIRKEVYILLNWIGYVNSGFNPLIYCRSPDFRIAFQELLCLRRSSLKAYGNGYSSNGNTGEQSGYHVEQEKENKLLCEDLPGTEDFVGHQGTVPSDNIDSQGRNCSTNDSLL
# MEKK2mut PB1 HTS: MEK5 binding signal on mutant MEKK2 PB1, primary screen, biochemical, multiplex bead flow cytometry, Alexa488-MEK5 | percent response, % at 10 µM | Alexa488-MEK5 binding to MEKK2 mutant | 0.35% of 290,000 active; in the data active means percent response above about 24%, passing the limit was not always enough
# MEKK3 PB1 HTS: modulators of MEKK3-MEK5 PB1 binding, primary screen, biochemical, wildtype MEKK3, multiplex bead flow cytometry, Alexa488-MEK5 | Mitogen-activated protein kinase kinase kinase 3 (Homo sapiens), Q99759 | bead-based flow cytometry, Alexa488-MEK5 binding to MEKK3; actives lie on both sides; 0 = blocked by unlabeled MEK5, 100 = vehicle | binding response (% of control), % at 10 µM | AID 1529, 2009 | 1.4% of 290,000 active;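 active means binding response more than 3 SD above or below the average of its plate-row segment, actives on both sides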;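 further: Alexa488 bead fluorescence after subtracting the streptavidin-only scavenger bead signal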
# GRK2 aptamer HTS: compounds blocking aptamer binding on GRK2 – biochemical, human GRK2, bead flow cytometry, HTS, primary screen; Beta-adrenergic receptor kinase 1 (Homo sapiens), P25098; FAM-aptamer displacement from GRK2; inhibition of aptamer binding, % at 10 µM; 0.59% of 330,000 active; AID 488847, 2010;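 active means inhibition of aptamer binding above 40%, roughly 3 SD of noise, on plates passing a quality check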;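 further: median bead fluorescence of bound FAM aptamer so fluorescent compounds give negative values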
# MEKK2 WT-MEK5: modulators of MEK5 binding to wildtype MEKK2, primary screen, biochemical, multiplex bead flow cytometry, Alexa488-MEK5. binding response (% of control), % at 10 µM. 1.1% of 290,000 active. Alexa488-MEK5 binding to MEKK2 WT; actives lie on both sides. Mitogen-activated protein kinase kinase kinase 2 (Homo sapiens), Q9Y2U5. AID 1531, 2009; in the data active means binding response below about 67% or above about 130%
# MEKK2wt confirm: modulators of MEK5 binding to wildtype MEKK2, confirmation, biochemical, single concentration, multiplex bead flow cytometry; 2.4% of 5,900 active; Alexa488-MEK5 binding to MEKK2 WT; actives lie on both sides; binding response (% of control), % at 10 µM; shares compounds with MEKK3 PB1 HTS; in the data active means binding response below about 16% or above about 210%; inactive means in between
# MEKK2mut-MEK5: mutant MEKK2 PB1-MEK5 binding signal retest – biochemical, single concentration, multiplex bead flow cytometry, confirmation; shares compounds with MEKK3 PB1 HTS; Alexa488-MEK5 binding to MEKK2 mutant; percent response, % at 10 µM; 2% of 5,900 active; AID 1893, 2009; in the data active means percent response mostly above about 71%, no sharp cut-off; inactive means mostly below about 38%;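 further: higher means compound restores mutant binding toward wildtype level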
# MEKK3-MEK5 inh: MEKK3 wild-type PB1 binding to MEK5, inhibitors, confirmation, biochemical, bead multiplex flow cytometry, single concentration, wildtype; shares compounds with MEKK3 PB1 HTS; Alexa488-MEK5 binding to MEKK3; stronger effect = lower value; binding response (% of control), % at 10 µM; 1.8% of 5,900 active; AID 1894, 2009;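 active means binding response below 72% of control, or above a set upper limit, though filed actives all read lower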;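 further: 100% = DMSO only wells and 0% = binding blocked by excess unlabeled MEK5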
# Starred values were filed as active, the others as inactive; nt = not tested or not shown; + = active, no number; [ ] = dose if it differs, or a comment.
SMILES,B2AR ag,MEKK2mut PB1 HTS,MEKK3 PB1 HTS,GRK2 aptamer HTS,MEKK2 WT-MEK5,MEKK2wt confirm,MEKK2mut-MEK5,MEKK3-MEK5 inh
COc1ccc(-c2nc(C(=O)NCCCN3CCOCC3)cc3c2[nH]c2ccccc23)cc1OC,2,15,105,0,137*,150,24,110
CCOc1ccccc1-n1c(COc2ccccc2)nnc1SCC(N)=O,6,0,91,1,95,nt,nt,nt
COc1cc(-c2csc(CCn3nc(C)cc3C)n2)cc(OC)c1OC,6,+,122,0,nt,99,-3,97
COc1ccc([C@H]2CC(=O)C=C(c3cccc(C(C)C)c3)C2)cc1OC,-20,nt,nt,0,nt,nt,nt,nt
O=C(COC(=O)/C=C/c1cc(Br)ccc1F)NC1CC1,-1,nt,nt,0,nt,nt,nt,nt
CCN(CC)Cc1c(O)ccc2c(=O)c(-c3ccccc3Cl)coc12,-3,25*,104,0,102,102,-1,102
Cc1ccc(C)c(N2CCN(C(=O)c3ccc(CSc4nc5ccncc5[nH]4)cc3)CC2)c1,-8,-13,1.0*[inhibitor],3,2.0*[inhibitor],102,4,101
Cc1ccc2[nH]c(=O)c(CN(Cc3cccnc3)Cc3nnnn3CC3CCCO3)cc2c1 (configuration not stated),-6,32,135*,2,121,106,4,106
CC1CCCCN1S(=O)(=O)c1ccc(C(=O)N2CCOCC2)cc1 (configuration not stated),-4,-1,97,0,94,nt,nt,nt
COc1cccc(NC(=S)N(CCCN2CCCC2)Cc2cccn2Cc2ccc(Cl)cc2)c1,8,55*,113,0,177*,164,38,111
O=C(O)C1CC(O)CN1c1nc(Cl)ccc1[N+](=O)[O-] (configuration not stated),0,2,106,0,107,nt,nt,nt
Cc1cc2ncn(C(=O)c3ccc(F)cc3)c2cc1C,-4,-3,99,0,100,nt,nt,nt
CC1(C)CC(NC(=O)Cc2ccccc2[N+](=O)[O-])CC(C)(C)N1,0,1,142*,0,108,102,7,100
CN1CCN(c2ccccc2NC(=O)c2ccc(-c3ccc(Cl)cc3Cl)o2)CC1,-15,30,104,28,156*,145,18,106
O=[N+]([O-])c1ccc(CNCc2cc(Cl)ccc2O)cc1,1,nt,nt,1,nt,nt,nt,nt
CC(=O)[C@]1(O)Cc2c(O)c3c(c(O)c2[C@@H](O[C@H]2C[C@H](N)[C@H](O)[C@H](C)O2)C1)C(=O)c1ccccc1C3=O,nt,30*,105,0,25*,104,2,101
COc1ccc(C(CC(=O)O)NS(=O)(=O)c2ccc3c(c2)N(C(C)=O)CC(C)O3)cc1 (configuration not stated),2,-5,97,0,96,nt,nt,nt
C/C=C1\COC(C(=O)NCCN2CCCC2)(C(F)(F)F)C=C1C=C1CCCCC1 (configuration not stated),12,17,103,0,141*,134,14,110
COc1cc(CNCCc2ccccc2)cc(Cl)c1OCc1ccccc1,28,37,101,0,192*,202,73*,112
O=C(CCc1[nH]c2ccccc2c1Sc1ccccc1)NCCO,-8,3,67*[inhibitor],0,98,99,-3,104
C=CCn1c(=O)c2c3c(sc2n2c(Nc4ccccc4)nnc12)CCCC3,5,-22,10*[inhibitor],0,13*[inhibitor],91,-31,96
COCCn1c(=N)c(C(=O)NCCc2ccccc2)cc2c(=O)n3cccc(C)c3nc21,-10,1,100,1,97,nt,nt,nt
COc1ccc(/C=N/NC(=O)CCc2n[nH]c(=O)[nH]c2=O)cc1OC,-9,0,129*,1,106,110,14,108
COc1ccccc1C(=O)N/C(=C\c1ccc(Br)cc1)C(=O)NCCCO,-15,-3,98,2,103,nt,nt,nt
CCC12OC(=N)C(C#N)(C1C)C(C#N)(C#N)C(c1ccccc1)O2 (configuration not stated),-1,0,141*,0,109,108,3,103
SMILES,B2AR ag,MEKK2mut PB1 HTS,MEKK3 PB1 HTS,GRK2 aptamer HTS,MEKK2 WT-MEK5,MEKK2wt confirm,MEKK2mut-MEK5,MEKK3-MEK5 inh
CCN1CCN(Cc2ccc(NC(=O)c3cc(NC(=O)C(=O)c4c[nH]c5ccccc45)cc(OC)c3)cc2C(F)(F)F)CC1,18,131*,109,0,195*,227*,146*,112
CCSC1=NCCN1C(=O)C(C)(C)Oc1ccc(Cl)cc1,6,-5,105,3,100,nt,nt,nt
O=C(CCl)Nc1c2c(nn1-c1ccccc1)CSC2,-1,8,105,1,106,nt,nt,nt
Nc1nc2ccccc2nc1N,7,1,95,0,99,nt,nt,nt
CN1CCN(C(=O)C2=C[C@H](c3coc4ccccc4c3=O)C[C@H](OCc3ccc(CO)cc3)O2)CC1,-8,3,101,0,101,nt,nt,nt
COc1ccc(OC)c(NC(=O)c2nc3ccccc3s2)c1,-2,2,3.0*[inhibitor],0,3.0*[inhibitor],111,6,109
O=C1S/C(=C\c2ccc(O)c([N+](=O)[O-])c2)C(=O)N1c1ccccc1Cl,16,-8,74*[inhibitor],4,81,102,1,103
COc1cc(OC)c2c(-c3ccccc3)cc(=O)oc2c1C(CCN1CCCCC1)c1ccc(N(C)C)cc1 (configuration not stated),10,20,127,0,183*,154,34,104
Cc1cc[n+](C(C)C(=O)c2ccc(-c3ccccc3)cc2)cc1 (configuration not stated),-2,29,106,0,152*,101,-2,97
Cc1ccc(Cn2c(=O)sc3ccccc3c2=O)cc1,-7,2,98,2,101,nt,nt,nt
O=C(NC1CC2CCCC(C1)N2Cc1ccccc1)C1CCCCC1 (configuration not stated),-5,6,146*,1,130,96,-6,100
CCOC(=O)C1CCN(C(=O)C2CCN(c3nc4ccc(OC)cc4s3)CC2)CC1,5,7,122*,1,118,110,8,108

# Bioassay records (PubChem BioAssay)
